Inconclusive results are not listed. Entries that show only a call come without a potency. A number with no mark means an inactive call. Calls of active or inactive are those of the source. Calls come from the whole dose curve; as a rule, active = well fitted curve in the direction sought with a large enough effect in the repeat runs; inconclusive = weak or mixed curves; inactive = no such curve, though single readings can be large; an effect the other way counts as inactive or inconclusive.

Here are results for 36 compounds from PubChem BioAssay (Tox21).

Nuclear receptor subfamily 1 group I member 2 (Rattus norvegicus), sequence (Q9R1A7 whole entry, looked up): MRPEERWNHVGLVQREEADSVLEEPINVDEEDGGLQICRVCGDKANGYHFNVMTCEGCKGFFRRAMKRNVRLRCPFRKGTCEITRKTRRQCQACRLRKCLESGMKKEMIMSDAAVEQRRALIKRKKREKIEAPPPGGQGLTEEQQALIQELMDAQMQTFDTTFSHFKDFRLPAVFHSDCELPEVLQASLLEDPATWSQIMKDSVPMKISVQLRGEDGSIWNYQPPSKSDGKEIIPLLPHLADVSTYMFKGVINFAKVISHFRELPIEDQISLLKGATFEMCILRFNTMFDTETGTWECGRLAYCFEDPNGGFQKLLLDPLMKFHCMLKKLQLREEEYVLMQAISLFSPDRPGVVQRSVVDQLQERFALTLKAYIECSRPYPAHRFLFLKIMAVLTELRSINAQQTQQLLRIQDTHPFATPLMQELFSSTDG
Cytochrome P450 2D6 (Homo sapiens), sequence (P10635 whole entry, looked up): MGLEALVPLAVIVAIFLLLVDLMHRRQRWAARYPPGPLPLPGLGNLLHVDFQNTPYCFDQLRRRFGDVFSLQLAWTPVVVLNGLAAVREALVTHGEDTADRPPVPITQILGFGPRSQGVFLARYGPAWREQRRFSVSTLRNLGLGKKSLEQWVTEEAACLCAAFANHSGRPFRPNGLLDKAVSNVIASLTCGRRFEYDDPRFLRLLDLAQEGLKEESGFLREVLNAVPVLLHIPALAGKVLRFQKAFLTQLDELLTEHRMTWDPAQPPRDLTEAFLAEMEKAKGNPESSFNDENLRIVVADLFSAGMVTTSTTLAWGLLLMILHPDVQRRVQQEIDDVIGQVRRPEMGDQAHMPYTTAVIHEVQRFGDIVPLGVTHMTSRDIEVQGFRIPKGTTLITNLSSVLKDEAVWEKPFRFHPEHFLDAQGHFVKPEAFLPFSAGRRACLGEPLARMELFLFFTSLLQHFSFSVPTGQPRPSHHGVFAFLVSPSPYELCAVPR
Cytochrome P450 2C19 (Homo sapiens), sequence (P33261 whole entry, looked up): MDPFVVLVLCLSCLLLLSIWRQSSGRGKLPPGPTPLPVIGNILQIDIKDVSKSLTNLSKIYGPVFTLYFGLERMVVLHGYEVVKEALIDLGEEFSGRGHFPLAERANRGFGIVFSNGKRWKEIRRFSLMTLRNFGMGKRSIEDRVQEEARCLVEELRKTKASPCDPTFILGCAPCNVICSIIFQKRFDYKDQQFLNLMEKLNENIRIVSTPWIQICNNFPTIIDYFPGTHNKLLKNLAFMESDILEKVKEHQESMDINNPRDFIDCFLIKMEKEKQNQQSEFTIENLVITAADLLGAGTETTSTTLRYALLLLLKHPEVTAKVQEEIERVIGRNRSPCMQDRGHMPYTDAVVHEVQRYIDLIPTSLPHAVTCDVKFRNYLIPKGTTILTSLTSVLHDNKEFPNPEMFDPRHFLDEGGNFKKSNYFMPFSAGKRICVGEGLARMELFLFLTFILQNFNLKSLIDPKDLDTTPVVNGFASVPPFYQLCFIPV

In the first test the target is Nuclear receptor subfamily 1 group I member 2 (Rattus norvegicus) (UniProt Q9R1A7). Nature of the test: Rat pregnane X receptor (rPXR) activation by small molecules, qHTS assay (AID 1346983). Note: nearly all actives have a fitted effect of over 20% in size. Note: potency is the fitted concentration of half-maximal effect. The following applies: rPXR luciferase reporter cells, One-Glo luminescence, 24 h; max activation: hits give high values. In outline:
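Cell-based rPXR luciferase reporter assay, 2,000 cells per well, rested 5hr at 37 C before compound addition in DMSO, then 24 hr at 37 C. One-Glo reagent was added and luminescence read after 30 min at room temperature.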
On the technique in general: qHTS replaces the single test concentration by a dilution series.
For the compound `CCc1c(C)[nH]c2c1C(=O)C(CN1CCOCC1)CC2` (stereo not given), the max activation is -1.99%.

With `COc1ccc(CN(CCN(C)C)c2ncccn2)cc1`, the max activation is -0.0529%.

For the compound `Cc1ccc(S(=O)(=O)NC(=O)NC2CCCC2)cc1`, the max activation is -4.06%.

Take `CC1(COc2ccc(CC3SC(=O)NC3=O)cc2)CCCCC1` (stereo not given): the max activation is 5.72%.

Consider `COc1ccc(C(=O)c2ccc(C)cc2)c(O)c1`, for which the max activation was -1.42%.

Consider `CCc1ccc(C(=O)C(C)CN2CCCCC2)cc1` (stereo not given), for which the max activation was -6.71%.

For `O=C(OC1C[C@H]2CC[C@@H](C1)[N+]21CCCC1)C(O)(c1ccccc1)c1ccccc1` (stereo not given in full), the max activation is -1.51%.

For `CC(=O)OCC(=O)[C@@]1(O)CC[C@H]2[C@@H]3CCC4=CC(=O)C=C[C@]4(C)[C@@]3(F)[C@@H](O)C[C@@]21C`, the Potency is 8.91 µM (active).

As to `CCOCCn1c(N2CCCN(C)CC2)nc2ccccc21`, the max activation is 4.1%.

A further test has as its target Nuclear receptor subfamily 1 group I member 2 (Homo sapiens) (UniProt O75469). In words: CYP3A4 induction through human pregnane X receptor (PXR) by small molecules, qHTS assay (AID 1346984). Note: nearly all actives have a fitted effect of over 40% in size. Note: potency is the fitted concentration of half-maximal effect. To be noted: DPX-2 HepG2 PXR, CYP3A4-luciferin luminescence, 24 h; series mostly up to 46.1 µM. An outline of the steps: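 Readings come from a luciferase reporter: DPX-2 cells, which are HepG2 cotransfected with PXR and a CYP3A4-promoter construct, were exposed to test compounds for 24 h at 37C before One-Glo detection.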
As to `COc1ccc(CN(CCN(C)C)c2ncccn2)cc1`, the Potency entry was “inactive”.

Consider `Cc1ccc(S(=O)(=O)NC(=O)NC2CCCC2)cc1`, for which the Potency result was “inactive”.

With `COc1ccc(C(=O)c2ccc(C)cc2)c(O)c1`, the Potency result was “inactive”.

Take `O=C(OC1C[C@H]2CC[C@@H](C1)[N+]21CCCC1)C(O)(c1ccccc1)c1ccccc1` (stereo not given in full): the Potency result is “inactive”.

In the case of `CC(=O)OCC(=O)[C@@]1(O)CC[C@H]2[C@@H]3CCC4=CC(=O)C=C[C@]4(C)[C@@]3(F)[C@@H](O)C[C@@]21C`, the Potency was 0.631 µM (active).

For another test the target is unchanged. In words: Human pregnane X receptor (PXR) activation by small molecules, qHTS assay (AID 1346985). Note: nearly all actives have a fitted effect of over 40% in size. To be noted: DPX-2 HepG2 CYP3A4-luciferase, 24 h; series mostly up to 38.3 µM. In outline: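 DPX-2 cells (HepG2 co-transfected with a PXR response element and a CYP3A4-promoter luciferase construct) were seeded at 2,000 per well, rested 5 hr at 37C, then exposed to DMSO-dissolved compounds for 24 hr. Activation was read as luciferase luminescence.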
`COc1ccc(CN(CCN(C)C)c2ncccn2)cc1`: the Potency result was “inactive”.

Consider `Cc1ccc(S(=O)(=O)NC(=O)NC2CCCC2)cc1`, for which the Potency entry is “inactive”.

For the compound `CCc1ccc(C(=O)C(C)CN2CCCCC2)cc1` (stereo not given), the Potency entry was “inactive”.

With `O=C(OC1C[C@H]2CC[C@@H](C1)[N+]21CCCC1)C(O)(c1ccccc1)c1ccccc1` (stereo not given in full), the Potency entry is “inactive”.

In the case of `CC(=O)OCC(=O)[C@@]1(O)CC[C@H]2[C@@H]3CCC4=CC(=O)C=C[C@]4(C)[C@@]3(F)[C@@H](O)C[C@@]21C`, the Potency result was “inactive”.

For the next test, the target named is Cytochrome P450 2D6 (Homo sapiens) (UniProt P10635). Nature of the test: Cytochrome P450 Family 2 Subfamily D Member 6 (CYP2D6) small molecule antagonists: luciferase reporter qHTS assay (AID 1671196). Note: nearly all actives have a fitted effect of over 50% in size. Note: potency is the fitted concentration of half-maximal effect. The following applies: P450-Glo CYP2D6 enzyme assay, luciferin luminescence, 1 h; series mostly up to 115 µM. An outline of the steps:
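Each well received CYP2D6 with its proluciferin substrate and chemical, sat 10 min, then got NADPH regeneration solution for 1 h at room temperature. Luminescence in RLU served as the activity measure.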
A general note: Reporter assays use an easily measured gene product as a stand-in for the process of interest.
`C=C[Si]1(C)O[Si](C)(C=C)O[Si](C)(C=C)O[Si](C)(C=C)O1` (stereo not given): the Potency entry was “inactive”.

Consider `Cc1ccccc1CCO`, for which the Potency entry is “inactive”.

Regarding `c1ccc(CN(Cc2ccccc2)Cc2ccccc2)cc1`, the Potency is 7.96 µM (active).

Take `N#Cc1ccc(CC(=O)c2cccc(C(F)(F)F)c2)cc1`: the Potency was 63.3 µM (active).

In the case of `COc1cc(CNC(=O)CCCC/C=C/C(C)C)ccc1O`, the Potency was 38.9 µM (active).

Take `COc1ccc(CN(CCN(C)C)c2ncccn2)cc1`: the Potency was 0.692 µM (active).

In the case of `O=C(C1CCCCC1)N1CC(=O)N2CCCc3ccccc3C2C1` (stereo not given), the Potency entry is “inactive”.

For the compound `CC(C)C/C=C(\C=O)c1ccccc1`, the Potency result was “inactive”.

`CC(CN=Cc1ccccc1O)N=Cc1ccccc1O` (stereo not given): the Potency is 35.6 µM (active).

With `CC(C)CCCCCOC(=O)CS`, the Potency was 25.2 µM (active).

In the case of `Cc1ccc(S(=O)(=O)NC(=O)NC2CCCC2)cc1`, the Potency result is “inactive”.

Consider `CC1(COc2ccc(CC3SC(=O)NC3=O)cc2)CCCCC1` (stereo not given), for which the Potency entry was “inactive”.

Consider `COc1ccc(C(=O)c2ccc(C)cc2)c(O)c1`, for which the Potency is 40.4 µM (active).

For `Cc1c(N=C=O)cccc1N=C=O`, the Potency entry was “inactive”.

Take `Clc1nc2ccccc2nc1Cl`: the Potency was 64 µM (active).

`c1ccc(CCNc2nc(-c3ccccc3)cs2)cc1`: the Potency was 17.4 µM (active).

Consider `CCc1ccc(C(=O)C(C)CN2CCCCC2)cc1` (stereo not given), for which the Potency was 0.49 µM (active).

As for `O=C(OC1C[C@H]2CC[C@@H](C1)[N+]21CCCC1)C(O)(c1ccccc1)c1ccccc1` (stereo not given in full), the Potency was 4.9 µM (active).

For `Cc1ccc2ccccc2c1[N+](=O)[O-]`, the Potency result was “inactive”.

Consider `C[C@H]1C[C@H]2[C@@H]3CCC4=CC(=O)C=C[C@]4(C)[C@@]3(F)[C@@H](O)C[C@]2(C)[C@@]1(O)C(=O)COP(=O)(O)O`, for which the Potency result was “inactive”.

Turning to `CC(=O)OCC(=O)[C@@]1(O)CC[C@H]2[C@@H]3CCC4=CC(=O)C=C[C@]4(C)[C@@]3(F)[C@@H](O)C[C@@]21C`, the Potency result was “inactive”.

Consider `CCN(CC)CC(=O)OCC(=O)[C@@]1(O)CC[C@H]2[C@@H]3CCC4=CC(=O)CC[C@]4(C)[C@H]3[C@@H](O)C[C@@]21C`, for which the Potency result is “inactive”.

Consider `O=C(O)c1ccc2c(c1)nc(C(=O)NC1CCN(C3CC3)CC1)n2Cc1cc(-c2ccc(Cl)s2)on1`, for which the activity change, negative = inhibition is -3.64% [at 23.6 µM].

Take `O=C(O)c1cc(C(=O)O)cc([N+](=O)[O-])c1`: the Potency entry is “inactive”.

In the case of `Cc1cc(SC2=C(O)C[C@@](CCc3ccc(N)cc3)(C(C)C)OC2=O)c(C(C)(C)C)cc1CO`, the Potency result was “inactive”.

With `CC(C)(C)c1ccc(CCC=O)cc1`, the Potency entry was “inactive”.

In the case of `CCCCCC1CCC(=O)O1` (stereo not given), the Potency entry is “inactive”.

On to `C[C@H](CN1CCCC1)C(=O)c1ccc(C(F)(F)F)cc1`, for which the Potency was 1.55 µM (active).

As for `Sc1nc(S)nc(S)n1`, the Potency entry was “inactive”.

With `Cc1cc(C)c(C)c(O)c1`, the Potency result was “inactive”.

For `COc1ccc(/C=C/S(=O)(=O)NC(=O)c2ccc(C)cc2Cl)cc1`, the Potency entry is “inactive”.

Another test has as its target Cytochrome P450 2C19 (Homo sapiens) (UniProt P33261). In words: Cytochrome P450 Family 2 Subfamily C Member 19 (CYP2C19) small molecule antagonists: luciferase reporter qHTS assay (AID 1671197). Note: nearly all actives have a fitted effect of over 65% in size. Note: potency is the fitted concentration of half-maximal effect. To be noted: P450-Glo CYP2C19 enzyme, luciferin luminescence, 1 h; series mostly up to 115 µM. An outline of the steps: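 Light output is proportional to CYP2C19 activity: proluciferin substrate is converted to luciferin, then detected by a luciferin detection reagent that also stops the 1 h, 37C NADPH-driven reaction. Ketoconazole serves as positive control.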
Turning to `Cc1ccccc1CCO`, the Potency entry was “inactive”.

Take `N#Cc1ccc(CC(=O)c2cccc(C(F)(F)F)c2)cc1`: the Potency is 20 µM (active).

As to `Cc1cc(N)n(-c2ccccc2)n1`, the Potency is 28.3 µM (active).

Regarding `COc1cc(CNC(=O)CCCC/C=C/C(C)C)ccc1O`, the Potency was 9.77 µM (active).

Turning to `COc1ccc(CN(CCN(C)C)c2ncccn2)cc1`, the Potency was 21.9 µM (active).

Consider `O=C(C1CCCCC1)N1CC(=O)N2CCCc3ccccc3C2C1` (stereo not given), for which the Potency was 4.9 µM (active).

In the case of `CC(C)C/C=C(\C=O)c1ccccc1`, the Potency was 17.8 µM (active).

In the case of `CC(CN=Cc1ccccc1O)N=Cc1ccccc1O` (stereo not given), the Potency result was “inactive”.

For the compound `Cc1ccc(S(=O)(=O)NC(=O)NC2CCCC2)cc1`, the Potency entry is “inactive”.

For `Cc1c(N=C=O)cccc1N=C=O`, the Potency is 72.4 µM (active).

As for `Clc1nc2ccccc2nc1Cl`, the Potency entry is “inactive”.

On to `O=C(Cl)c1ccc(F)c(Cl)c1`, for which the Potency entry was “inactive”.

Turning to `Cc1ccc2ccccc2c1[N+](=O)[O-]`, the Potency is 79.6 µM (active).

Take `C[C@H]1C[C@H]2[C@@H]3CCC4=CC(=O)C=C[C@]4(C)[C@@]3(F)[C@@H](O)C[C@]2(C)[C@@]1(O)C(=O)COP(=O)(O)O`: the Potency result is “inactive”.

For the compound `CC(=O)OCC(=O)[C@@]1(O)CC[C@H]2[C@@H]3CCC4=CC(=O)C=C[C@]4(C)[C@@]3(F)[C@@H](O)C[C@@]21C`, the Potency entry is “inactive”.

Turning to `O=C(O)c1ccc2c(c1)nc(C(=O)NC1CCN(C3CC3)CC1)n2Cc1cc(-c2ccc(Cl)s2)on1`, the activity change, negative = inhibition is 14.2% [at 23.6 µM].

Take `O=C(O)c1cc(C(=O)O)cc([N+](=O)[O-])c1`: the Potency result is “inactive”.

Turning to `O=C(Nc1ccccc1)c1cc([N+](=O)[O-])ccc1Cl`, the Potency is 22.4 µM (active).

In the case of `CCCCCC1CCC(=O)O1` (stereo not given), the Potency result is “inactive”.

With `CCOCCn1c(N2CCCN(C)CC2)nc2ccccc21`, the Potency entry was “inactive”.
